ATXN2 expr inh: Primary qHTS for Inhibitors of ATXN expression | Potency, µM (top dose mostly 57 µM), for inactives: at the top dose activity change, negative = inhibition, actives largely listed as inhibitors | HEK-293 ATXN2-luciferase reporter, luminescence, 24 h | 0.72% of 360,000 active | AID 1745845, 2022; also: % is scaled to controls: 0 for no effect and ±100 for the full control effect; nearly all actives have a fitted effect of over 55% in size
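ATXN2-luciferase reporter cells (luciferase flanked by upstream and downstream ATXN2 gene portions) were treated 24 h at 37 °C with compounds at up to 57 uM. SteadyGlo luminescence gave expression; GF-AFC fluorescence gave viability.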
HepG2 viability: qHTS for Inhibitors of TGF-b: Cytotox Counterscreen. HepG2 CAGA-GFP viability, ATP luminescence, 18 h. Potency, µM (doses to about 46.1 µM), inactives show top-dose activity change, negative = cytotoxicity, hits mostly cytotoxic. 0.76% of 410,000 active. AID 588856, 2011
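CellTiter-Glo luminescence gave cytotoxicity after 18 hours at 37 degrees C. The cells were HepG2 CAGA-GFP in 1% FBS DMEM, stimulated with 500 pg/mL TGF-beta after compound addition. %Activity was normalised to no-cell wells (complete cell-killing) and DMSO (no toxicity), and curves were fitted and classified.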
TGFb inhibitor: qHTS for Inhibitors of TGF-b; HepG2 CAGA-GFP TGF-b/SMAD3 reporter, GFP fluorescence, 18 h; TGF-beta stimulated, 500 pg/mL final; 1.2% of 410,000 active; Potency, µM (highest dose often 46.1 µM), for inactives: top-dose activity, negative = inhibition, most hits filed as inhibitors; also: % is scaled to controls: 0 for no effect and ±100 for the full control effect; nearly all actives have a fitted effect of over 65% in size
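TGF-beta reporter screen: HEPG2 CAGA-GFP, 1% FBS, 500 pg/mL TGF-beta final, 18 h; per-cell GFP summed per well; curves fitted and categorized by class.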
S2 tox: Viability Counterscreen for Primary qHTS for Inhibitors of ATXN expression; S2 cells (HEK-293 line with an ATXN2-luciferase reporter) viability, CellTiter-Fluor protease fluorescence, 24 h; Potency, µM (series often up to 56.7 µM), hits mostly cytotoxic; 0.49% of 400,000 active; also: nearly all actives have a fitted effect of over 40% in size
HT1080-NT tox: qHTS for induction of synthetic lethality in tumor cells producing 2HG: qHTS for the HT-1080-NT fibrosarcoma cell line. HT-1080-NT fibrosarcoma viability, CellTiter-Glo ATP luminescence, 48 h. Potency, µM (highest dose often 46.1 µM), for inactives: top-dose activity, negative = less viability, hits mostly cytotoxic. 1.6% of 360,000 active. AID 686970, 2013;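 also: NT is the 2HG producing partner of a matched IDH1 knockdown line; 0% = DMSO-treated cells and -100% = media-only wells without cells; nearly all actives have a fitted effect of over 55% in size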
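Viability by CellTiter-Glo luminescence after 48 h compound exposure at 37C of HT-1080-NT cells (750/well, RPMI, 5% FBS). % activity scaled between DMSO wells and medium-only wells, then curve-fitted and categorized by curve class.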
HT1080 IDH1KD tx: qHTS for induction of synthetic lethality in tumor cells producing 2HG: qHTS for the HT-1080-IDH1KD cell line; HT-1080 IDH1 knockdown viability, ATP luminescence, 48 h; Potency, µM (series often up to 46.1 µM), inactives show at the top dose activity, negative = toxicity, most hits filed as cytotoxic; 2% of 360,000 active; AID 686971, 2013;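 also: 0% = DMSO wells and -100% = cell-free medium wells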
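Luminescent ATP read-out (CellTiter-Glo, 10 min at room temperature) after 48 h compound exposure at 37 °C gave viability of IDH1-knockdown HT-1080 cells. Activity was normalised to DMSO and cell-free wells, then fitted as concentration-response curves.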
* = called active by the depositor; i = inactive; ? = inconclusive; / = no result shown; ! = not active in a repeat. This is a sample that favours compounds with a hit; in the whole collection about 3.8% have one here. Calls follow the shape of the dose curve; as a rule, active = well fitted curve in the direction sought with a large enough effect; inconclusive = small, poorly fitted or top-dose-only effect, or another doubt; inactive = no such curve, though single readings can be large; an effect the other way counts as inactive or inconclusive. Potency is read from the fitted curve at half-maximal effect.

SMILES	ATXN2 expr inh	HepG2 viability	TGFb inhibitor	S2 tox	HT1080-NT tox	HT1080 IDH1KD tx
CS(=O)(=O)c1ccc(Nc2nc(C(N)Cc3ccc(Cl)cc3)cs2)cc1 (stereo not drawn)	?	-33%	?	i	15µM*	?
Cc1cccc(C(=O)Nc2nc(-c3nnn(-c4cc(C)ccc4C)c3C)ns2)c1	/	-38%	?	/	/	/
Cc1ccc(N(C)C(CNS(=O)(=O)c2ccccc2)c2ccccc2)cc1 (stereo not drawn)	?	-60%	?	/	/	/
CCc1nc2ccc(C(=O)NCc3ccc4c(c3)OCO4)cn2c1N(CC)CCN(C)C	11%	-2%	12%	i	8%	2%
CC(C)n1cc(CN2CCC(C(=O)Nc3ccc(Oc4ccccc4F)cc3)CC2)cn1	?	-42%	?	i	?	21µM*
O=c1c2cn[nH]c2nc(SCc2c(F)cccc2F)n1-c1ccc(Cl)cc1	-13%	-106%	16µM*!	i	-13%	?
Nc1nc2c(c(=O)[nH]1)N(C=O)C(CNc1ccc(C(=O)N[C@@H](CCC(=O)O)C(=O)O)cc1)CN2 (stereo partly drawn)	/	/	/	i	/	/
CN1/C(=C\C(=O)CSc2nnc(NCc3ccccc3)s2)C(C)(C)c2ccccc21	-24%	-44%	?	?	-6%	-13%
CC(/C=C/c1ccc(N(C)C)cc1)=N\N=C1\NC(=O)CC(C(=O)Nc2ccccc2)S1 (stereo not drawn)	4%	2%	16µM*	i	-17%	?
CCOCc1cc(CN2CCN(c3cccc(C(F)(F)F)c3)CC2)c(O)c2ncccc12	/	-36%	2.8µM*	/	/	/
CCc1nnc2c(Nc3ccc(N(CC)CC)cc3C)nc3ccccc3n12	/	-10%	-6%	/	/	/
O=C(Nc1nc(-c2ccccc2)cs1)c1ccc2c(=O)n3c(nc2c1)CCCCC3	14µM*	-23%	?	?	?	?
COc1ccc(O)c(/C=N/NC(=S)NCCc2ccccc2)c1	?	-166%	?	?	15µM*	?
COc1cc(/C=C/C(=O)c2ccc(C)c([N+](=O)[O-])c2)cc(OC)c1O	?	-44%	13µM*	i	?	?
O=C(COC(=O)c1ccc2c(c1[N+](=O)[O-])C(=O)c1ccccc1C2=O)NC1CC1	-16%	-43%	18µM*	28µM*	?	?
O=[N+]([O-])c1ccc(N=Nc2ccc(O)cc2O)cc1	?	-34%	?	?	18µM*	5.8µM*
CCSc1ncc(/C=N/Nc2ccc([N+](=O)[O-])cc2)n1C	66%	-6%	?	i	13µM*	13µM*
CC(C)C(=O)NC(c1ccc(N(C)C)cc1)c1ccc2cccnc2c1O (stereo not drawn)	/	6%	?	/	/	/
C=CCn1c2ccccc2c2nnc(SCCCn3c(=O)[nH]c4ccccc43)nc21	?	-29%	-27%	/	?	16µM*
Cc1ccc(-n2cc(CN3CCC(O)(c4ccccn4)CC3)c(-c3ccc(F)cc3)n2)cc1	1%	-51%	?	i	16µM*	?
C[C@@H]1CCCCO[C@@H](CN(C)Cc2ccc(C(F)(F)F)cc2)[C@@H](C)CN([C@H](C)CO)C(=O)c2cc(N(C)C)ccc2O1	?	-25%	?	22µM*	-28%	-29%
COc1ccc(CNC(=O)CSc2nc(-c3ccccc3)cc(-c3cccs3)c2C#N)cc1	?	-19%	-5%	i	-8%	-17%
CN(C)c1ccc(/C=C/c2cncc3ccccc23)cc1	/	-2%	3%	/	/	/
OC1CCN(c2cc(-c3ccccc3)nc3cc(-c4ccc(F)cc4)nn23)CC1	-2%	-19%	-4%	i	10%	2%
Cc1cccc2cc(CN(Cc3ccccc3)Cc3nnnn3Cc3ccccc3)c(=O)[nH]c12	/	-3%	3%	/	/	/
SMILES	ATXN2 expr inh	HepG2 viability	TGFb inhibitor	S2 tox	HT1080-NT tox	HT1080 IDH1KD tx
COc1cc(C(=O)N2CC(=O)Nc3ccccc32)cc(OC)c1OC	/	4%	-14%	i	?	?
CC1=NN(c2ccccc2)C(=O)C1N=Nc1ccc(N)cc1 (stereo not drawn)	3%	-41%	-21%	?	-17%	23µM*
CSc1nc(N)nc(SCC(=O)Nc2ccc(Cl)cc2)c1C#N	1%	-51%	?	i	?	?
CSc1ccc(CCNC(=O)c2sc3ncccc3c2-n2cccc2)cc1	?	-35%	?	?	/	/
CCN1CCN(c2cc(C)c3cc(NC(=O)/C=C/c4cccc(Cl)c4)ccc3n2)CC1	-18%	-35%	84%	?	/	/
Cc1ccc(NC(=O)CCC(=O)N/N=C/c2ccccc2O)cc1	/	-22%	-30%	?	?	?
COc1ccc2c(c1)c(C1=C(c3c[nH]c4ccccc34)C(=O)NC1=O)cn2CCCN(C)C	22µM*	/	/	/	/	/
COc1cccc(N2CCN(C(=O)CCn3nc(C)c(S(=O)(=O)N4CCCC4)c3C)CC2)c1	-5%	-8%	-16%	i	/	/
COc1ccc(-c2c(C)sc(NC(=O)c3ccnn3C)c2C#N)cc1	-21%	9%	9%	i	13µM*	21µM*
CCNC(=O)c1sc2ncnc(NCCCN3CCOCC3)c2c1C	/	/	/	i	/	/
